From PubChem BioAssay AID1159580 (chemical genetic matrix, 2015)
Hit rate of the full screen: of about 5,500 compounds, about 2,000 (36%) were called active. Another 18% or so got no clear call; they are omitted. No stated cut-off is given here; in the data, active means normalized growth mostly below about 0.91 (no sharp cut-off); inconclusive means no clear call, values can overlap the other calls; inactive means mostly above about 0.92. Some of the results follow.

Assay: chemical genetic growth profiling, strain panel (AID 1159580);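 further: tested at 20 µM; growth read once vehicle control cultures reached saturation at 30 °C; 1 = growth at the plate median or of vehicle wells; lower values mean less growth of the strain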
Conditions: growth OD

Measured: normalized growth

COc1cc(OC)c2c(=O)c(-c3ccccc3)c(C)oc2c1OC
inactive: S. cerevisiae deletion strains, locus YJR043C, strain POL32, active compounds read low 1.01 | S. cerevisiae deletion strains, locus YJR075W, strain HOC1, active compounds read low 1.02 | S. cerevisiae deletion strains, locus YKL009W, strain mrt4, active compounds read low 1 | S. cerevisiae deletion strains, locus YKL068W, active compounds read low 1 | S. cerevisiae deletion strains, locus YKL085W, strain MDH1 (second series), active compounds read low 0.996 | S. cerevisiae deletion strains, locus YKL085W, strain MDH1, active compounds read low 0.996 | S. cerevisiae deletion strains, locus YKL160W, strain elf1, active compounds read low 1 | S. cerevisiae deletion strains, locus YKL190W, strain CNB1, active compounds read low 1.01 | S. cerevisiae deletion strains, locus YKR001C, strain vps1, active compounds read low 0.993 | S. cerevisiae deletion strains, locus YKR026C, strain gcn3, active compounds read low 0.966 | S. cerevisiae deletion strains, locus YKR091W, strain srl3, active compounds read low 0.962 | S. cerevisiae deletion strains, locus YLL001W, strain dnm1, active compounds read low 1.01 | S. cerevisiae deletion strains, locus YLL026W, active compounds read low 0.984 | S. cerevisiae deletion strains, locus YLL041C, strain sdh2, active compounds read low 1 | S. cerevisiae deletion strains, locus YLR027C, strain aat2, active compounds read low 0.982 | S. cerevisiae deletion strains, locus YLR039C, strain RIC1, active compounds read low 0.984 | S. cerevisiae deletion strains, locus YLR058C, strain SHM2, active compounds read low 1.01 | S. cerevisiae deletion strains, locus YLR102C, strain apc9, active compounds read low 0.999 | S. cerevisiae deletion strains, locus YLR221C, strain rsa3, active compounds read low 0.957 | S. cerevisiae deletion strains, locus YLR258W, strain gsy2, active compounds read low 0.987 | S. cerevisiae deletion strains, locus YLR262C, strain YPT6 (second series), active compounds read low 0.951 | S. cerevisiae deletion strains, locus YLR262C, strain YPT6, active compounds read low 0.989 | S. cerevisiae deletion strains, locus YLR268W, strain sec22, active compounds read low 0.972 | S. cerevisiae deletion strains, locus YLR320W, strain mms22, active compounds read low 0.984 | S. cerevisiae deletion strains, locus YLR330W, strain CHS5, active compounds read low 1.01 | S. cerevisiae deletion strains, locus YLR342W, strain FKS1 (second series), active compounds read low 1.01 | S. cerevisiae deletion strains, locus YLR342W, strain FKS1, active compounds read low 0.956 | S. cerevisiae deletion strains, locus YLR357W, strain rsc2, active compounds read low 0.986 | S. cerevisiae deletion strains, locus YLR370C, strain arc18, active compounds read low 0.977 | S. cerevisiae deletion strains, locus YLR371W, strain rom2, active compounds read low 1 | S. cerevisiae deletion strains, locus YLR384C, strain iki3, active compounds read low 0.98 | S. cerevisiae deletion strains, locus YLR418C, strain cdc73, active compounds read low 1.03 | S. cerevisiae deletion strains, locus YML016C, strain PPZ1, active compounds read low 1.01 | S. cerevisiae deletion strains, locus YML032C, strain rad52, active compounds read low 0.997 | S. cerevisiae deletion strains, locus YML120C, strain ndi1, active compounds read low 0.973 | S. cerevisiae deletion strains, locus YML124C, strain tub3, active compounds read low 0.989 | S. cerevisiae deletion strains, locus YMR058W, strain fet3, active compounds read low 0.988 | S. cerevisiae deletion strains, locus YMR078C, strain ctf18, active compounds read low 0.99 | S. cerevisiae deletion strains, locus YMR125W, strain sto1, active compounds read low 0.981 | S. cerevisiae deletion strains, locus YMR129W, active compounds read low 0.972 | S. cerevisiae deletion strains, locus YMR205C, strain PFK2, active compounds read low 0.95 | S. cerevisiae deletion strains, locus YMR223W, strain ubp8, active compounds read low 0.996 | S. cerevisiae deletion strains, locus YMR231W, strain pep5, active compounds read low 0.992 | S. cerevisiae deletion strains, locus YMR263W, strain SAP30, active compounds read low 1.02 | S. cerevisiae deletion strains, locus YMR307W, strain GAS1, active compounds read low 1.02 | S. cerevisiae deletion strains, locus YNL067W, strain RPL9B, active compounds read low 1.02 | S. cerevisiae deletion strains, locus YNL071W, strain lat1, active compounds read low 0.984 | S. cerevisiae deletion strains, locus YNL128W, strain TEP1, active compounds read low 1.04 | S. cerevisiae deletion strains, locus YNL153C, strain GIM3, active compounds read low 1.01 | S. cerevisiae deletion strains, locus YNL209W, strain ssb2, active compounds read low 0.982 | S. cerevisiae deletion strains, locus YNL233W, strain BNI4, active compounds read low 1 | S. cerevisiae deletion strains, locus YNL248C, strain rpa49, active compounds read low 1.01 | S. cerevisiae deletion strains, locus YNL250W, strain rad50, active compounds read low 0.994 | S. cerevisiae deletion strains, locus YNL271C, strain bni1, active compounds read low 1 | S. cerevisiae deletion strains, locus YNL298W, strain CLA4, active compounds read low 1.01 | S. cerevisiae deletion strains, locus YNL307C, strain MCK1, active compounds read low 0.978 | S. cerevisiae deletion strains, locus YNL322C, strain KRE1 (second series), active compounds read low 0.979 | S. cerevisiae deletion strains, locus YNL322C, strain KRE1, active compounds read low 1.01 | S. cerevisiae deletion strains, locus YNR049C, strain mso1, active compounds read low 0.976 | S. cerevisiae deletion strains, locus YNR052C, strain pop2, active compounds read low 1.01 | S. cerevisiae deletion strains, locus YOL006C, strain TOP1, active compounds read low 1.02 | S. cerevisiae deletion strains, locus YOL012C, strain htz1 0.978 | S. cerevisiae deletion strains, locus YOL147C, strain pex11, active compounds read low 0.992 | S. cerevisiae deletion strains, locus YOR001W, strain rrp6, active compounds read low 1.01 | S. cerevisiae deletion strains, locus YOR061W, strain CKA2, active compounds read low 1.01 | S. cerevisiae deletion strains, locus YOR069W, strain VPS5, active compounds read low 1 | S. cerevisiae deletion strains, locus YOR070C, strain gyp1, active compounds read low 0.987 | S. cerevisiae deletion strains, locus YOR080W, strain dia2, active compounds read low 0.989 | S. cerevisiae deletion strains, locus YOR083W, strain WHI5, active compounds read low 1.01 | S. cerevisiae deletion strains, locus YOR106W, strain vam3, active compounds read low 0.994 | S. cerevisiae deletion strains, locus YOR136W, strain idh2, active compounds read low 0.993 | S. cerevisiae deletion strains, locus YOR144C, strain elg1, active compounds read low 0.999 | S. cerevisiae deletion strains, locus YOR184W, strain ser1, active compounds read low 0.999 | S. cerevisiae deletion strains, locus YOR265W, strain rbl2, active compounds read low 0.987 | S. cerevisiae deletion strains, locus YOR270C, strain vph1, active compounds read low 0.989 | S. cerevisiae deletion strains, locus YOR290C, strain snf2, active compounds read low 0.933 | S. cerevisiae deletion strains, locus YOR316C, strain cot1, active compounds read low 1 | S. cerevisiae deletion strains, locus YPL051W, strain arl3, active compounds read low 1 | S. cerevisiae deletion strains, locus YPL055C, strain LGE1, active compounds read low 1.04 | S. cerevisiae deletion strains, locus YPL078C, strain atp4, active compounds read low 0.995 | S. cerevisiae deletion strains, locus YPL106C, strain sse1, active compounds read low 0.942 | S. cerevisiae deletion strains, locus YPL240C, strain hsp82, active compounds read low 0.983 | S. cerevisiae deletion strains, locus YPL241C, strain CIN2, active compounds read low 1.01 | S. cerevisiae deletion strains, locus YPR119W, strain clb2, active compounds read low 0.99 | S. cerevisiae deletion strains, locus YPR141C, strain kar3, active compounds read low 1 | S. cerevisiae deletion strains, locus YPR163C, strain tif3, active compounds read low 0.992 | S. cerevisiae deletion strains, locus YPR167C, strain met16, active compounds read low 1 | S. cerevisiae deletion strains, strain wtn01, active compounds read low 0.997 | S. cerevisiae strains, strain wild type, active compounds read low 1.02
